# Source: PubChem (Center for Chemical Genomics, University of Michigan)
# The sample as a whole holds a higher share of hits than the screen did.
# Dicer inh: inhibitors of human Dicer processing of pre-microRNA; Q9UPY3; cat-ELCCA pre-miR-21 Dicer processing, chemiluminescence; stronger effect = higher value; z-score at 25 µM; 47,000 compounds, 6% hits; AID 1347074; in the data active means z-score above about 3, passing the limit was not always enough;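 further: plate controls were vehicle for no effect and no enzyme for full effect; higher signal means more uncleaved substrate so more Dicer inhibition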
# * marks the source's active call; other numbers are inactive results; ! = not active in a repeat.
SMILES,Dicer inh
O=C1CCc2cc(C3=CSC4=NCCCN34)ccc2N1,-0.61
Clc1ccc(-c2nc3cc(CN4CCCCC4)ccc3o2)cc1,4.3*
COc1cccc(/C=N/NC(=O)C2CCCN(C(=S)NNC3CC4C=CC3C4)CC2)c1O (centres undefined),3.7*
CCSc1nnc2c(n1)OC(C)=Nc1ccc(Br)cc1-2,3.4*
CC(c1ccccc1)n1c(C2CC(=O)N(c3ccccc3)C2)nc2ccccc21 (centres undefined),4.7*
Cc1ccccc1-c1nc2sc3c(c2c(=O)o1)CCC3,0.99
CCOC(=O)c1c(N/N=C/c2ccc(O)cc2)n[nH]c1C,0.23
CSc1nc(-c2ccco2)nn1C(=O)c1ccccc1,3.4*
CCSc1nc2c(c(=O)[nH]1)C(c1ccc(Br)cc1)C1=C(CCCC1=O)N2 (centres undefined),0.31
CC1Oc2ccc(C(=O)c3cc4ccccc4o3)cc2NC1=O (centres undefined),-1.2
COC(=O)c1sccc1NC(=O)C(F)(F)F,0.41
COc1ccc(CN2C(=O)c3oc4ccc(Cl)cc4c(=O)c3C2c2ccc(O)cc2)cc1 (centres undefined),-0.28
CN(C)c1ccc(/C=N/Nc2ccc([N+](=O)[O-])cn2)cc1,1.7
O=C(NCc1ccco1)C1CC(c2ccc(Cl)cc2)=NO1 (centres undefined),1.6
COc1ccc(O)c(C2=NN3C(C2)c2ccccc2OC3c2cccs2)c1 (centres undefined),11*
CCOC(=O)COc1nc(-c2ccccc2)cc(-c2ccccc2)c1C#N,0.94
CC(C)(C)NC(=O)c1nn2c(c1Cl)NC(c1ccccc1)CC2C(F)(F)F (centres undefined),-1.9
CN(C)c1ccnc2sc3c(N(CCO)CCO)ncnc3c12,3.3*
O=S1(=O)N=S(c2ccccc2)c2ccccc21 (centres undefined),0.12
CCOc1ccc(N2C(=O)C3ON(c4ccccc4)C(c4ccco4)C3C2=O)cc1 (centres undefined),-1.3
CC1CC(C)(C)N(C(=O)NC2CCCCC2)c2ccccc21 (centres undefined),2.5
CCCOCCOC(=O)C1=C(C)NC2=C(C(=O)CC(C)(C)C2)C1c1ccccc1Cl (centres undefined),0.63
CCc1cc2c(=O)c(-c3nc4ccccc4n3C)c(C)oc2cc1O,1.3
C=CCOc1cccc(C2c3c(oc4ccccc4c3=O)C(=O)N2c2nnc(C)s2)c1 (centres undefined),-2
O=C(/C=C/c1cccs1)Oc1ccccc1/C=N/N=C1\SCC(=O)N1c1cccc(F)c1,5.4
SMILES,Dicer inh
CCOc1ccc(-c2nn3c(COc4ccccc4)nnc3s2)cc1,2
Cn1cnc2c1c(=O)n(CCNCCO)c(=O)n2C,1.4
O=C(O)c1cc([N+](=O)[O-])ccc1Oc1cncc(Cl)c1,1.8
N#CC(C(=O)c1cccc(C(F)(F)F)c1)=C1SCCCCS1,0.81
COc1ccccc1N1CCN(C(=O)C(C)Nc2ccccn2)CC1 (centres undefined),-0.48
CSc1nnc(SCc2cc(=O)oc3cc(O)ccc23)s1,-0.67
Cc1ccc(S(=O)(=O)N2CCN(S(=O)(=O)c3ccc4ccccc4c3)CC2)cc1,3.4*
O=C(CSc1ccc(C(F)(F)F)cn1)c1cccc(C(F)(F)F)c1,-1.4
Cc1ccsc1CNC(=O)Nc1ccc(OCc2ccccc2)cc1,2.7
Cc1nn(C)c2sc(C(=O)NCc3ccc(N4CCN(C)CC4)cc3)cc12,0.3
S=c1[nH]nc(Cc2ccccc2)n1-c1ccccc1,-0.51
CC(C)C1C(=O)CC(c2ccccc2)NC1c1ccccc1 (centres undefined),0.45
CCn1c(C)[n+](CC(O)COc2ccc(F)cc2)c2ccccc21 (centres undefined),0.85
c1ccc(C2CCCC(c3ccccc3)S2)cc1 (centres undefined),4.8*
Cc1ccc(N2C(=O)SC(Nc3ccccc3C(=O)O)C2=O)cc1C (centres undefined),0.26
COc1ccccc1OCc1nc2c3c4c(sc3ncn2n1)CCCCC4,-0.5
CC(CCc1ccc(O)cc1)NCCc1ccc(O)c(O)c1 (centres undefined),7*!
CCc1cc2c(=O)c(-c3nc4ccccc4n3C)coc2c(CN(C)C)c1O,3.4*
Cc1ccc(C2/C(=C(\O)c3ccc(Cl)cc3)C(=O)C(=O)N2CCCn2ccnc2)cc1 (centres undefined),-1.6
C=CCN1C(=O)C2(/C(=C(/O)c3ccc(Cl)cc3)C(=O)C(=O)N2CC2CCCO2)c2ccccc21 (centres undefined),0.42
Cc1nnc(Nc2cccc(Cl)c2)[nH]c1=O,6.7
CC1=C(C(=O)OC(C)C)C(c2ccc3c(c2)OCO3)C2=C(CCCC2=O)N1 (centres undefined),0.26
CC1=CCC2C(=O)N(c3ccccc3O)C(=O)C2C1 (centres undefined),-0.99
Cn1nc(-c2ccccc2)cc1NC(=O)Nc1cccs1,-0.68
CC1=CC(C)(C)N(C(=O)CSc2nncn2C)c2ccccc21,0.89
CCOC(=O)NNC(=O)NCCCc1ccc2ccc3cccc4ccc1c2c34,2.3
CCCSC(=NCC)Nc1c(C)cccc1C,0.82
